Sfp PPTase inh = qHTS Assay for Inhibitors of Bacillus subtilis Sfp phosphopantetheinyl transferase (PPTase); 4'-phosphopantetheinyl transferase ffp (Bacillus subtilis), Q9F4F7; Biochemical Sfp PPTase activity, qHTS; Potency, µM, inactives show largest response in the series, negative = inhibition, hits mostly inhibitors; 310,000 compounds, 3.5% hits; AID 1490, 2009;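 further: the enzyme is Sfp with the accession as filed and its product quenches rhodamine fluorescence; 0% = enzyme reaction without inhibitor and -100% = no enzyme wells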
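Fluorescence-quenching assay: 15 nM Sfp-PPTase preincubated 15 min at room temperature with compound, then 5 uM rhodamine-CoA and 12.5 uM BHQ-2-labelled YbbR peptide added. Fluorescence (ex 525/em 598 nm) read at start and after 30 min; difference gives rate.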
HP1b binding inh = HTS for Inhibitors of HP1-beta Chromodomain Interactions with Methylated Histone Tails; AID 540317, 2011; 390,000 compounds, 0.56% hits; Chromobox protein homolog 1 (Homo sapiens), P83916; Potency, µM (highest dose often 114 µM), for inactives: at the top dose activity change, negative = inhibition, hits mostly inhibitors; AlphaScreen HP1-beta / biotin-H3K9me3 peptide binding; further: nearly all actives have a fitted effect of over 70% in size
Target sequence (P83916 whole entry, looked up): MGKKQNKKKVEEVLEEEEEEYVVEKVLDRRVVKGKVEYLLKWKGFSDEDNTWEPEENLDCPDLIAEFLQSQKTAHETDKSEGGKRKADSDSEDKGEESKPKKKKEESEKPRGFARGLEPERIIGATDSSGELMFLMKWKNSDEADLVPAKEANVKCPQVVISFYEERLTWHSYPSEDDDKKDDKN
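AlphaScreen: HP1-beta (50 nM) preformed 30 min with biotin-H3(1-18)K9me3 peptide (50 nM) in PBS pH 7.4, 0.01% Tween-20. Compound added for 30 min at RT, then streptavidin donor/nickel chelate acceptor beads (10 ug/mL) for 30 min.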
JMJD2A Tudor inh = qHTS Assay for Inhibitors of JMJD2A-Tudor Domain. Lysine-specific demethylase 4A (Homo sapiens), O75164. AlphaScreen JMJD2A-Tudor / H3K4me3 peptide binding. Potency, µM (titrated, usually from 114 µM), for inactives: at the top dose activity change, negative = inhibition, hits mostly inhibitors. 390,000 compounds, 4.4% hits; further: on the % scale 0 is the no-effect control and ±100 the full control effect; nearly all actives have a fitted effect of over 50% in size
G9a block = qHTS Assay for Inhibitors of Histone Lysine Methyltransferase G9a | Histone-lysine N-methyltransferase EHMT2 (Homo sapiens), Q96KQ7 | G9a H3K9 monomethylation, AlphaScreen, 2 h | Potency, µM (highest dose often 102 µM), for the others: top-dose activity, negative = inhibition, usual class: inhibitors | 350,000 compounds, 8.8% hits; further: on the % scale 0 is the no-effect control and ±100 the full control effect; nearly all actives have a fitted effect of over 75% in size
Target sequence (Q96KQ7 913-1193 limits assumed): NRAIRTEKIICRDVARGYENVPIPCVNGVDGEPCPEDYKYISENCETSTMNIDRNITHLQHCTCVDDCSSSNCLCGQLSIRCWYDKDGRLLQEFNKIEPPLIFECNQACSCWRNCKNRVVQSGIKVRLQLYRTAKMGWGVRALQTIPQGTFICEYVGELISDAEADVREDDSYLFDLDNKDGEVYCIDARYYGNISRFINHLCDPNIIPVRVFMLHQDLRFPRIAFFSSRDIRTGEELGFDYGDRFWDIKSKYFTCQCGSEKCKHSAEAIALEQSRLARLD
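Methyltransferase reactions run at room temperature for 2 h (20 nM enzyme, 500 nM biotin-H3K9 peptide, 20 uM SAM) after a 15 min compound preincubation; product detected by AlphaScreen beads and anti-H3K9me1 antibody.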
BAZ2B inh = qHTS Assay for Inhibitors of BAZ2B; AlphaScreen BAZ2B-H3K14Ac peptide displacement; AID 504333, 2011; Potency, µM (series often up to 114 µM), for inactives: top-dose activity change, negative = inhibition, hits mostly inhibitors; Bromodomain adjacent to zinc finger domain protein 2B (Homo sapiens), Q9UIF8; 360,000 compounds, 4.4% hits; further: on the % scale 0 is the no-effect control and ±100 the full control effect; nearly all actives have a fitted effect of over 60% in size
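Inhibition is scored as reduced AlphaScreen emission. The BAZ2B/b-H3(5-23)K14Ac complex (50 nM each) in PBS pH 7.4, 0.01% Tween-20 meets compound (up to 110 uM) for 30 min at RT before bead addition.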
An asterisk follows results filed as active; ? = inconclusive; . = no result shown; [ ] = another dose, or the depositor's remark. Most compounds without a hit are left out; they make up all but 12% or so of the library. The call rests on the fitted dose curve; in most records, active means well fitted curve in the direction sought with a large enough effect; inconclusive means small, poorly fitted or top-dose-only effect, or another doubt; inactive means no such curve, though single readings can be large; an effect the other way counts as inactive or inconclusive. Potency means the concentration at half of the fitted maximal effect.

SMILES	Sfp PPTase inh	HP1b binding inh	JMJD2A Tudor inh	G9a block	BAZ2B inh
CC(C)(C)N1C(=O)[C@H]2[C@H]3[C@H](O)[C@H](O)C/C(=N/OCc4ccccc4)[C@H]3CC[C@@H]2C1=O	35%	.	.	.	.
CCn1c2c(c(=O)n3ncc(C(=O)N4CCN(c5ccc(C(C)=O)cc5)CC4)c13)CN(Cc1ccc(OC)cc1)CC2	.	36%[57 µM]	-34%	2%[59 µM]	-25%
Cc1cc(NC(=O)CSc2nc(-c3cccnc3)ccc2C#N)no1	-16%	55%	-18%[11.4 µM]	?	4%
CCc1nc(NCc2ccco2)c2oc3ccccc3c2n1	?	1%	-27%	?	79µM*
Cc1nc(-c2ccccn2)nc(SCC(=O)c2ccccc2)c1Cl	4%	2%	-27%	.	-32%
CCN1CCN(c2ccc(S(=O)(=O)N3CCOCC3)cc2NC(=O)/C=C/c2ccc(OC)c(OC)c2)CC1	.	10%	-20%	14µM*	6%
Cc1cnc(C(=O)N2CCc3c([nH]c4ccccc34)C2c2ccc(F)cc2)cn1 (stereo unspecified)	-1%	-7%	?	.	28µM*
CC(=O)c1ccc(NC(=O)Cn2c(=O)oc3cc(S(=O)(=O)N4CCCCC4)ccc32)cc1	.	35%	-3%	7%[59 µM]	5%
CCC(=O)OCc1cnc(C)c2oc(=O)c(C(=O)Nc3ccc(CC)cc3)cc12	.	32%	3%	21%[59 µM]	1%
COc1ccc(-n2c(SCC(=O)NCCC(C)C)nc3ccsc3c2=O)cc1	?	24%	-7%	25µM*	-6%
CC(=O)Nc1ccc(S(=O)(=O)N2CCN(S(=O)(=O)c3ccc4c(c3)OCCO4)CC2)cc1	.	.	-5%	.	.
COCCn1c(CNC(=O)c2cccc(C)c2)nc2cccnc21	.	28%[57 µM]	-1%	14%[59 µM]	1%
Cc1ccc2oc(C(=O)N(Cc3ccc(N(C)C)cc3)C3CCS(=O)(=O)C3)c(C)c2c1 (stereo unspecified)	4%	?	20µM*	25µM*	11µM*
CCOc1ccc(N2C(=O)CC(/C=C3/N(C)c4ccccc4C3(C)C)C2=O)cc1 (stereo unspecified)	0%	8%	?	14µM*	?
O=C(CSc1nc2ccc(Cl)cc2[nH]1)NC1CCCC1	-1%	20%	-17%	25µM*	?
COc1ccc2[nH]c(=O)c(NC(N)=S)nc2c1	35µM*	9%	-24%	-8%[2.33 µM]	-6%
Cc1ccc(CC2CC(=O)N(Cc3ccco3)C2=O)cc1 (stereo unspecified)	35µM*	4%	-25%	40µM*	3%
COc1ccc(N(CC(=O)NCc2ccccc2Cl)S(=O)(=O)c2c(C)nn(C)c2C)cc1	.	19%	-16%	6%[59 µM]	.
COc1ccc(CNC(=O)Cn2ccc3cc(S(=O)(=O)N4CCCC4)ccc32)cc1OC	12%	13%[57 µM]	-3%	0%	-14%
COC(=O)N/N=C/c1cc(C)n(-c2cccc3ccccc23)c1C	-10%	?	?	-17%[59 µM]	79µM*
O=C(NCCn1c(-c2ccncc2)nc2ccccc21)[C@H]1CCCN1c1nc(CN2CCCCC2)cs1	16%	49%	-5%	-2%	-9%
Cn1c(=O)c2c(ncn2CC(=O)N/N=C/C(Cl)=C/c2ccccc2)n(C)c1=O	2%	-4%	-29%	19%[59 µM]	-24%
CCN(C(=O)CSc1nnc(-c2ccco2)n1Cc1ccccc1)C1CCS(=O)(=O)C1 (stereo unspecified)	.	53%	-7%	?	-36%
O=C1CN(S(=O)(=O)c2ccc3c(c2)OCCO3)CCN1S(=O)(=O)c1c(F)cccc1F	.	.	-16%	.	.
CC1=Nc2ncnn2C(c2ccccc2)/C1=N\O (stereo unspecified)	-1%	19%	-12%	50µM*	?
SMILES	Sfp PPTase inh	HP1b binding inh	JMJD2A Tudor inh	G9a block	BAZ2B inh
Oc1c(C(c2ccc(Cl)cc2Cl)N2CCN(c3ccccc3)CC2)sc2nc(-c3ccco3)nn12 (stereo unspecified)	.	22%	-28%	11µM*	-15%
COc1cc(F)cc(F)c1[S+](=O)([O-])N1CCN([S+](=O)([O-])c2ccc3c(c2)OCCO3)CC1	.	.	-2%	.	.
Fc1ccc(C2=CC(c3ccc(F)cc3)n3c(nc4ccccc43)N2)cc1 (stereo unspecified)	.	118%	13%	18µM*	3%
COc1cc(=O)[nH]c(SCC(=O)Nc2nc3c(s2)CCCC3)n1	17%	-5%	32µM*	9%[59 µM]	2%
O=C(O)Cc1ccc(-n2cccc2)cc1	8%	25µM*	40µM*	20µM*	8.9µM*
c1ccc(CNc2ccnc(-c3ccoc3)n2)cc1	-24%	.	.	.	.
CC(C)(C)NC(=O)C(c1ccco1)N(C(=O)c1csnn1)c1ccccc1 (stereo unspecified)	3%	11%	-7%	0%[12.7 µM]	-16%
COCCN(C(=O)CSc1nnc(-c2ccc(C)cc2)n1N)c1c(N)n(Cc2ccccc2)c(=O)[nH]c1=O	0%	19%	-14%	.	-10%
CCN(CC)c1ccc(NC(=O)C2CCCN(S(=O)(=O)c3ccc4c(c3)oc(=O)n4C)C2)c(C)c1 (stereo unspecified)	.	12%	?	?	-14%
COC(=O)Nc1ccc(S(=O)(=O)N2CCN(C)CC2)cc1	25%	22%	79µM*	?	4%
COc1ccc(CCNC(=O)CSc2cc(=O)n(C)c3ccccc23)cc1OC	.	48%	-5%	?	.
COc1cccc2cc(C(=O)NNC(=O)c3ccc(Br)cc3)c(=O)oc12	5%	?	79µM*	45µM*	-8%
COc1cccc(OC)c1C(=O)Nc1nnc(-c2cccs2)s1	-28%	-2%	-14%	.	-1%
CCCCCCn1cc(C(=O)O)c(=O)c2ccccc21	10%	27%	?	45µM*	-35%
CCN(Cc1ccccc1)c1ncnc2c1nnn2C	.	4%	0%	-32%[59 µM]	-2%
CCn1c(Cl)c(C=O)s/c1=N\S(=O)(=O)c1ccccc1	?	-5%	-24%[11.4 µM]	45µM*	17%
COc1ccc(CNCC(O)(c2ccc(Cl)cc2)c2ccc(Cl)cc2)cc1OC	45µM*	12%	-25%	-2%	-10%
CCCCn1c(=NC(=O)c2cccnc2)c(C(=O)OCC)cc2c(=O)n3ccccc3nc21	4%	-12%	-16%[57.1 µM]	0%[12.7 µM]	1%
CCc1ccccc1NNC(=O)c1sccc1Cl	.	37%	-24%	.	.
CC(Oc1ccc(F)cc1)C(=O)N1CCC(c2nc3ccccc3s2)CC1 (stereo unspecified)	.	41%	-14%	-32%[59 µM]	-14%
Cc1ccc(-c2ccc(CCC(=O)O)n2NC(=O)c2cccs2)cc1	12%	10%	-16%	?	11µM*
Cc1ccc(-n2nnnc2SCC(=O)c2c(N)n(C3CC3)c(=O)[nH]c2=O)c(C)c1	.	26%	-14%	0%[59 µM]	-5%
Cc1ccc([N+](=O)[O-])c(-c2n[nH]c(=S)n2-c2cccc(Cl)c2)c1	4%	7%	?	2µM*	-39%
